What was measured:
Settings in all cases: concentration: 1 μM,replicates: in singlicate; n = 1
RIOK1 = system: RIOK1
RIOK2 = system: RIOK2
RIOK3 = system: RIOK3
RIPK1 = system: RIPK1
RIPK2 = system: RIPK2
RIPK4 = system: RIPK4
RIPK5 = system: RIPK5
ROCK1 = system: ROCK1
ROCK2 = system: ROCK2
ROS1 = system: ROS1
[1] = system: RPS6KA4(Kin.Dom.1-N-terminal)
[2] = system: RPS6KA4(Kin.Dom.2-C-terminal)
[3] = system: RPS6KA5(Kin.Dom.1-N-terminal)
[4] = system: RPS6KA5(Kin.Dom.2-C-terminal)
[5] = system: T1, RSK1(Kin.Dom.1-N-terminal)
T1 construct: gene RPS6KA1

[6] = system: T2, RSK1(Kin.Dom.2-C-terminal)
T2 construct: gene RPS6KA1

[7] = system: T3, RSK2(Kin.Dom.1-N-terminal)
T3 construct: gene RPS6KA3

[8] = system: T4, RSK2(Kin.Dom.2-C-terminal)
T4 construct: gene RPS6KA3

[9] = system: T5, RSK3(Kin.Dom.1-N-terminal)
T5 construct: gene RPS6KA2

[10] = system: T6, RSK3(Kin.Dom.2-C-terminal)
T6 construct: gene RPS6KA2
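Further: KINOMEscan kinase panel screen.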

SMILES: COc1cc2c(Nc3ccc(NC(=O)c4ccccc4)cc3)ncnc2cc1OCCCN1CCOCC1 [GSK301329]
- %Inh (RIOK1): 26%
- %Inh (RIOK2): 14%
- %Inh (RIOK3): 21%
- %Inh (RIPK1): 0%
- %Inh (RIPK2): 55%
- %Inh (RIPK4): 0%
- %Inh (RIPK5): 2%
- %Inh (ROCK1): 1%
- %Inh (ROCK2): 0%
- %Inh (ROS1): 3%
- %Inh [1]: 20%
- %Inh [2]: 0%
- %Inh [3]: 0%
- %Inh [4]: 0%
- %Inh [5]: 11%
- %Inh [6]: 0%
- %Inh [7]: 0%
- %Inh [8]: 1%
- %Inh [9]: 0%
- %Inh [10]: 0%

SMILES: COc1cccc(C2=C(Nc3cccc(Cl)c3)C(=O)NC2=O)c1 [SB-341556]
- %Inh (RIOK1): 41%
- %Inh (RIOK2): 14%
- %Inh (RIOK3): 1%
- %Inh (RIPK1): 0%
- %Inh (RIPK2): 0%
- %Inh (RIPK4): 4%
- %Inh (RIPK5): 16%
- %Inh (ROCK1): 0%
- %Inh (ROCK2): 0%
- %Inh (ROS1): 0%
- %Inh [1]: 11%
- %Inh [2]: 0%
- %Inh [3]: 5%
- %Inh [4]: 0%
- %Inh [5]: 28%
- %Inh [6]: 24%
- %Inh [7]: 25%
- %Inh [8]: 11%
- %Inh [9]: 1%
- %Inh [10]: 0%

SMILES: O=C(NOCC1CC1)c1cc(Br)c(F)c(F)c1Nc1ccc(I)cc1Cl
- %Inh (RIOK1): 0%
- %Inh (RIOK2): 0%
- %Inh (RIOK3): 0%
- %Inh (RIPK1): 0%
- %Inh (RIPK2): 0%
- %Inh (RIPK4): 0%
- %Inh (RIPK5): 0%
- %Inh (ROCK1): 0%
- %Inh (ROCK2): 0%
- %Inh (ROS1): 0%
- %Inh [1]: 0%
- %Inh [2]: 0%
- %Inh [3]: 0%
- %Inh [4]: 9%
- %Inh [5]: 0%
- %Inh [6]: 38%
- %Inh [7]: 9%
- %Inh [8]: 0%
- %Inh [9]: 1%
- %Inh [10]: 33%

SMILES: C[C@@H]1CCN(C(=O)N2CCCC2)C[C@@H]1N(C)c1ncnc2[nH]ccc12
- %Inh (RIOK1): 0%
- %Inh (RIOK2): 0%
- %Inh (RIOK3): 2%
- %Inh (RIPK1): 0%
- %Inh (RIPK2): 0%
- %Inh (RIPK4): 13%
- %Inh (RIPK5): 24%
- %Inh (ROCK1): 43%
- %Inh (ROCK2): 67%
- %Inh (ROS1): 23%
- %Inh [1]: 0%
- %Inh [2]: 2%
- %Inh [3]: 0%
- %Inh [4]: 0%
- %Inh [5]: 0%
- %Inh [6]: 14%
- %Inh [7]: 10%
- %Inh [8]: 0%
- %Inh [9]: 0%
- %Inh [10]: 22%

SMILES: CCn1c(-c2nonc2N)nc2cncc(Br)c21 [SB-738004]
- %Inh (RIOK1): 19%
- %Inh (RIOK2): 3%
- %Inh (RIOK3): 17%
- %Inh (RIPK1): 27%
- %Inh (RIPK2): 11%
- %Inh (RIPK4): 58%
- %Inh (RIPK5): 1%
- %Inh (ROCK1): 99.7%
- %Inh (ROCK2): 99.6%
- %Inh (ROS1): 7%
- %Inh [1]: 3%
- %Inh [2]: 86%
- %Inh [5]: 0%
- %Inh [6]: 38%
- %Inh [7]: 50%
- %Inh [8]: 27%
- %Inh [9]: 9%
- %Inh [10]: 6%

SMILES: COC(=O)c1cccc(NC(=O)NC2CCN(c3ccnc(Nc4cc(OC)c(OC)c(OC)c4)n3)C2)c1 (stereo not drawn) [GSK1379767]
- %Inh (RIOK1): 70%
- %Inh (RIOK2): 0%
- %Inh (RIOK3): 67%
- %Inh (RIPK1): 23%
- %Inh (RIPK2): 24%
- %Inh (RIPK4): 26%
- %Inh (RIPK5): 0%
- %Inh (ROCK1): 24%
- %Inh (ROCK2): 20%
- %Inh (ROS1): 30%
- %Inh [1]: 0%
- %Inh [2]: 0%
- %Inh [3]: 0%
- %Inh [4]: 30%
- %Inh [5]: 21%
- %Inh [6]: 5%
- %Inh [7]: 7%
- %Inh [8]: 1%
- %Inh [9]: 9%
- %Inh [10]: 29%

SMILES: NC(=O)Nc1sc(-c2ccc(F)cc2)cc1C(N)=O [GW789449]
- %Inh (RIOK1): 99.4%
- %Inh (RIOK2): 37%
- %Inh (RIOK3): 98.5%
- %Inh (RIPK1): 0%
- %Inh (RIPK2): 0%
- %Inh (RIPK4): 79%
- %Inh (RIPK5): 69%
- %Inh (ROCK1): 14%
- %Inh (ROCK2): 0%
- %Inh (ROS1): 0%
- %Inh [1]: 46%
- %Inh [2]: 7%
- %Inh [3]: 0%
- %Inh [4]: 0%
- %Inh [5]: 54%
- %Inh [6]: 33%
- %Inh [7]: 68%
- %Inh [8]: 45%
- %Inh [9]: 21%
- %Inh [10]: 7%
